Test results as given in PubChem BioAssay AID1159580 (chemical genetic matrix, 2015).
About 2,000 (36%) of roughly 5,500 compounds were called active. Inconclusive results (about 18%) are left out. No stated cut-off is given here; in the data, active means normalized growth mostly below about 0.91 (no sharp cut-off); inconclusive means no clear call, values can overlap the other calls; inactive means mostly above about 0.92. The list shows a part of the results.

Assay: chemical genetic growth profiling, strain panel (AID 1159580);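 further: tested at 20 µM; growth read once vehicle control cultures reached saturation at 30 °C; 1 = growth at the plate median or of vehicle wells; lower values mean less growth of the strain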
Conditions: growth OD

Measured: normalized growth

COc1cc2c(cc1OC)Cc1cc(OC)c(OC)cc1Cc1cc(OC)c(OC)cc1C2
inactive: S. cerevisiae deletion strains, locus YJR066W, strain TOR1, hits give low values 0.974 | S. cerevisiae deletion strains, locus YJR075W, strain HOC1, hits give low values 1.02 | S. cerevisiae deletion strains, locus YKL009W, strain mrt4, hits give low values 0.942 | S. cerevisiae deletion strains, locus YKL068W, hits give low values 1.02 | S. cerevisiae deletion strains, locus YKL085W, strain MDH1 (second series), hits give low values 0.927 | S. cerevisiae deletion strains, locus YKL085W, strain MDH1, hits give low values 0.927 | S. cerevisiae deletion strains, locus YKL160W, strain elf1, hits give low values 1.02 | S. cerevisiae deletion strains, locus YKL190W, strain CNB1, hits give low values 0.992 | S. cerevisiae deletion strains, locus YKR001C, strain vps1, hits give low values 1.04 | S. cerevisiae deletion strains, locus YKR026C, strain gcn3, hits give low values 1 | S. cerevisiae deletion strains, locus YKR091W, strain srl3, hits give low values 1.03 | S. cerevisiae deletion strains, locus YLL001W, strain dnm1, hits give low values 1.01 | S. cerevisiae deletion strains, locus YLL026W, hits give low values 1.04 | S. cerevisiae deletion strains, locus YLL041C, strain sdh2, hits give low values 1.03 | S. cerevisiae deletion strains, locus YLR027C, strain aat2, hits give low values 1.03 | S. cerevisiae deletion strains, locus YLR039C, strain RIC1, hits give low values 1.05 | S. cerevisiae deletion strains, locus YLR058C, strain SHM2, hits give low values 1.02 | S. cerevisiae deletion strains, locus YLR102C, strain apc9, hits give low values 1.03 | S. cerevisiae deletion strains, locus YLR113W, strain HOG1, hits give low values 1.05 | S. cerevisiae deletion strains, locus YLR221C, strain rsa3, hits give low values 1.04 | S. cerevisiae deletion strains, locus YLR258W, strain gsy2, hits give low values 1.03 | S. cerevisiae deletion strains, locus YLR262C, strain YPT6 (second series), hits give low values 1.05 | S. cerevisiae deletion strains, locus YLR262C, strain YPT6, hits give low values 1.08 | S. cerevisiae deletion strains, locus YLR268W, strain sec22, hits give low values 1.04 | S. cerevisiae deletion strains, locus YLR320W, strain mms22, hits give low values 1.03 | S. cerevisiae deletion strains, locus YLR330W, strain CHS5, hits give low values 1.01 | S. cerevisiae deletion strains, locus YLR342W, strain FKS1 (second series), hits give low values 1 | S. cerevisiae deletion strains, locus YLR342W, strain FKS1, hits give low values 1.04 | S. cerevisiae deletion strains, locus YLR357W, strain rsc2, hits give low values 1.05 | S. cerevisiae deletion strains, locus YLR370C, strain arc18, hits give low values 1.03 | S. cerevisiae deletion strains, locus YLR371W, strain rom2, hits give low values 1.03 | S. cerevisiae deletion strains, locus YLR384C, strain iki3, hits give low values 1.03 | S. cerevisiae deletion strains, locus YLR418C, strain cdc73, hits give low values 1.04 | S. cerevisiae deletion strains, locus YML016C, strain PPZ1, hits give low values 1.01 | S. cerevisiae deletion strains, locus YML032C, strain rad52, hits give low values 1.01 | S. cerevisiae deletion strains, locus YML120C, strain ndi1, hits give low values 1.02 | S. cerevisiae deletion strains, locus YML124C, strain tub3, hits give low values 1.06 | S. cerevisiae deletion strains, locus YMR058W, strain fet3, hits give low values 1.03 | S. cerevisiae deletion strains, locus YMR078C, strain ctf18, hits give low values 1.04 | S. cerevisiae deletion strains, locus YMR125W, strain sto1, hits give low values 1.05 | S. cerevisiae deletion strains, locus YMR129W, hits give low values 1.04 | S. cerevisiae deletion strains, locus YMR205C, strain PFK2, hits give low values 1.05 | S. cerevisiae deletion strains, locus YMR223W, strain ubp8, hits give low values 1.03 | S. cerevisiae deletion strains, locus YMR231W, strain pep5, hits give low values 1.03 | S. cerevisiae deletion strains, locus YMR263W, strain SAP30, hits give low values 1.01 | S. cerevisiae deletion strains, locus YMR307W, strain GAS1, hits give low values 1.04 | S. cerevisiae deletion strains, locus YNL067W, strain RPL9B, hits give low values 1.03 | S. cerevisiae deletion strains, locus YNL071W, strain lat1, hits give low values 1.03 | S. cerevisiae deletion strains, locus YNL183C, strain NPR1, hits give low values 0.956 | S. cerevisiae deletion strains, locus YNL209W, strain ssb2, hits give low values 1.03 | S. cerevisiae deletion strains, locus YNL233W, strain BNI4, hits give low values 1.01 | S. cerevisiae deletion strains, locus YNL248C, strain rpa49, hits give low values 1.03 | S. cerevisiae deletion strains, locus YNL250W, strain rad50, hits give low values 1.04 | S. cerevisiae deletion strains, locus YNL271C, strain bni1, hits give low values 1.02 | S. cerevisiae deletion strains, locus YNL298W, strain CLA4, hits give low values 1.02 | S. cerevisiae deletion strains, locus YNL307C, strain MCK1, hits give low values 1.03 | S. cerevisiae deletion strains, locus YNL322C, strain KRE1 (second series), hits give low values 1.05 | S. cerevisiae deletion strains, locus YNL322C, strain KRE1, hits give low values 1.03 | S. cerevisiae deletion strains, locus YNR049C, strain mso1, hits give low values 1.03 | S. cerevisiae deletion strains, locus YNR052C, strain pop2, hits give low values 1.02 | S. cerevisiae deletion strains, locus YOL012C, strain htz1 0.876 | S. cerevisiae deletion strains, locus YOL147C, strain pex11, hits give low values 1.02 | S. cerevisiae deletion strains, locus YOR001W, strain rrp6, hits give low values 1.02 | S. cerevisiae deletion strains, locus YOR061W, strain CKA2, hits give low values 1.01 | S. cerevisiae deletion strains, locus YOR069W, strain VPS5, hits give low values 1.01 | S. cerevisiae deletion strains, locus YOR070C, strain gyp1, hits give low values 1.03 | S. cerevisiae deletion strains, locus YOR080W, strain dia2, hits give low values 1.04 | S. cerevisiae deletion strains, locus YOR083W, strain WHI5, hits give low values 1.01 | S. cerevisiae deletion strains, locus YOR106W, strain vam3, hits give low values 1.07 | S. cerevisiae deletion strains, locus YOR136W, strain idh2, hits give low values 1.05 | S. cerevisiae deletion strains, locus YOR144C, strain elg1, hits give low values 1.04 | S. cerevisiae deletion strains, locus YOR184W, strain ser1, hits give low values 1.03 | S. cerevisiae deletion strains, locus YOR231W, strain MKK1, hits give low values 1.04 | S. cerevisiae deletion strains, locus YOR265W, strain rbl2, hits give low values 1.02 | S. cerevisiae deletion strains, locus YOR270C, strain vph1, hits give low values 1.03 | S. cerevisiae deletion strains, locus YOR290C, strain snf2, hits give low values 0.995 | S. cerevisiae deletion strains, locus YOR316C, strain cot1, hits give low values 1.02 | S. cerevisiae deletion strains, locus YPL051W, strain arl3, hits give low values 1.02 | S. cerevisiae deletion strains, locus YPL055C, strain LGE1, hits give low values 1.03 | S. cerevisiae deletion strains, locus YPL078C, strain atp4, hits give low values 1.03 | S. cerevisiae deletion strains, locus YPL106C, strain sse1, hits give low values 1.06 | S. cerevisiae deletion strains, locus YPL240C, strain hsp82, hits give low values 1.02 | S. cerevisiae deletion strains, locus YPL256C, strain CLN2, hits give low values 1.06 | S. cerevisiae deletion strains, locus YPR119W, strain clb2, hits give low values 1 | S. cerevisiae deletion strains, locus YPR141C, strain kar3, hits give low values 1.03 | S. cerevisiae deletion strains, locus YPR163C, strain tif3, hits give low values 1.03 | S. cerevisiae deletion strains, locus YPR167C, strain met16, hits give low values 1.03 | S. cerevisiae deletion strains, strain wtn01, hits give low values 1.04 | S. cerevisiae strains, strain wild type, hits give low values 1.03
